# Screening data (PubChem)
# PD-1 reverse act: reversal of PD-1 mediated T-cell inhibition; primary human CD4 T cells, PD-L1 beads, CellTiter-Glo 96 h; activation, % (test concentration not listed); 29,000 tested, under 10 active; AID 2316; call rule not given here
# U2OS ROS induce: raises reactive oxygen species in U2OS cancer cells; U2OS ROS induction, H2DCF-DA fluorescence; ROS induction (% of piperlongumine), % at 10 µM; 46,000 tested, 2% active; in the data active means ROS induction above about 79%, passing the limit was not always enough; inconclusive means no clear call, values can overlap the other calls
# NOMO-1 viab: STK33 inhibitor candidate reducing NOMO-1 cell viability; NOMO-1 AML viability, CellTiter-Glo luminescence, 72 h; inhibition, % (concentration not given with the values); 37,000 tested, 7.5% active; AID 2330; in the data active means inhibition above about 80%; inconclusive means no clear call, values can overlap the other calls
# YB-1 expression: YB-1 expression inhibition; U2OS, qRT-PCR YB-1 vs CDIP delta delta Cp, 16 h; hits give high values; zero = DMSO, each unit about twofold; delta delta Cp (YB-1 minus CDIP) (no concentration beside the values); 30,000 tested, 0.37% active; AID 434959;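 active means delta delta Cp rounded down to an integer at or above 3, about 3 SD of DMSO wells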;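 further: higher means less YB-1 transcript or more CDIP transcript relative to DMSO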
# A number is an active result; . = inactive; ? = inconclusive; / = not tested or not shown. Many of the other results were omitted from the sample, so hits are more common in it than they were.
SMILES,PD-1 reverse act,U2OS ROS induce,NOMO-1 viab,YB-1 expression
O=C(CN1CC(=O)Oc2ccccc21)Nc1ccc(O)cc1,.,.,111,.
COc1ccc(CN(C)C[C@H]2Oc3c(NC(=O)Nc4ccc(OC)cc4)cccc3C(=O)N([C@@H](C)CO)C[C@@H]2C)cc1,/,.,.,.
COc1cc2c(cc1OC)CN(C(=O)[C@@H]1[C@H]3C(=O)O[C@H](c4ccccc4)[C@H](c4ccccc4)N3[C@H](c3ccccc3OCCO)[C@@]13C(=O)Nc1ccc(C#CC4(O)CCCCCC4)cc13)CC2,/,88,/,.
O=C1N(Cc2ccccc2)Cc2ccccc2[C@H]2OC(c3ccc(OCCCO)cc3)=N[C@@]12CCS(=O)(=O)c1ccccc1,/,243,/,.
COc1cc(OC)cc(-c2nc(N)c3c(C)c(-c4ccc(OC)c(OC)c4)sc3n2)c1,.,.,115,.
CS(=O)(=O)N(CC(N)=O)c1cc(Cl)c(Cl)cc1Cl,.,.,.,/
C[C@H](CO)N1C[C@H](C)[C@H](CN(C)C(=O)Nc2ccc(F)cc2)Oc2c(NC(=O)Nc3cccc4ccccc34)cccc2C1=O,.,.,124,.
O=C(CC1(O)C(=O)Nc2ccc(F)cc21)c1ccco1 (configuration not stated),.,.,.,/
Cc1ccc(-n2c(=O)c3c4c(sc3n3c(SCC(=O)c5ccc(F)cc5)nnc23)CCCC4)cc1,/,/,96,/
O=C1N(CCS(=O)(=O)c2ccccc2)Cc2ccccc2C[C@]12N=C(c1ccc(OCCCO)cc1)O[C@@H]2c1ccccc1,/,99,/,.
Cc1cc(C(=O)O)ccc1NC(=O)C1CC=CCC1C(=O)O (configuration not stated),/,/,.,/
C[C@@H]1CN([C@H](C)CO)C(=O)Cc2cc(NS(=O)(=O)c3ccc(F)cc3)ccc2O[C@@H]1CN(C)Cc1ccc(Cl)c(Cl)c1,.,.,106.2,.
C=CC[C@@]12N=C(c3ccc(OCCCO)cc3)O[C@@H]1c1ccccc1CN(CCS(=O)(=O)c1ccccc1)C2=O,/,.,/,.
O=C1N(CCS(=O)(=O)c2ccccc2)Cc2ccccc2[C@@H]2OC(c3ccc(OCCCO)cc3)=N[C@]12Cc1ccccc1,/,387,/,.
COC(=O)CCCCCCC(=O)N/N=C/c1ccc(O)cc1,/,.,/,.
CC[C@]1(O)C[C@H]2CN(CCc3c([nH]c4ccccc34)[C@@](C(=O)OC)(c3cc4c(cc3OC)N(C=O)[C@H]3[C@@](O)(C(=O)OC)[C@H](OC(C)=O)[C@@]5(CC)C=CCN6CC[C@]43[C@@H]65)C2)C1,.,.,94.2,.
O=C(O)COc1ccc(/C=C2\SC(=O)N(Cc3ccc(F)cc3)C2=O)cc1,/,.,/,/
COc1ccc(-c2nc3cc(C(C)C)ccc3o2)cc1NC(=O)COc1ccccc1C,.,.,106,/
Cc1cc2nn(-c3ccccc3)nc2cc1NC(=O)C(C)(C)Oc1ccc(Cl)cc1,.,.,.,/
CNC(=O)c1c(N)sc2c1CCCCC2,.,.,126,.
C[C@H]1CN([C@@H](C)CO)C(=O)Cc2cc(NC(=O)Nc3ccc(C(F)(F)F)cc3)ccc2O[C@H]1CN(C)Cc1ccncc1,.,.,134,.
O=C(N/N=C/c1c(F)c(F)c(F)c(F)c1F)c1ccccn1,/,117,/,.
COc1ccc2c(c1)cc(C)c1nnc(SCC(=O)Nc3cccc(C(C)=O)c3)n12,.,.,.,.
Cc1nn(C(C)(C)C)c(OC(=O)c2ccc(Cl)cc2)c1S(=O)(=O)c1ccccc1,.,.,121,/
CCNS(=O)(=O)c1ccc(NC(=O)c2cc(-c3ccncc3)nc3c(C)c(Cl)ccc23)cc1,/,/,.,/
SMILES,PD-1 reverse act,U2OS ROS induce,NOMO-1 viab,YB-1 expression
COc1cc(O)c2c(=O)c(-c3ccc(O)cc3)coc2c1,/,.,.,3
CC(=O)NCCOc1ccc(C2CCCCC2)cc1,.,.,.,.
C[C@H](CO)N1C[C@H](C)[C@H](CN(C)C(=O)NC2CCCCC2)Oc2ncc(/C=C/c3ccccc3)cc2C1=O,/,109,/,.
Cc1cc(-c2ccccc2)nc(SCC(=O)Nc2ccc(SC(F)F)cc2)n1,/,/,.,/
NC[C@@H]1O[C@H](C23CC4CC(CC(C4)C2)C3)Cc2c1ccc(O)c2O,/,.,107,.
C[C@@H]1CN([C@H](C)CO)C(=O)c2cc(NC(=O)Cc3ccccc3)ccc2O[C@H]1CN(C)Cc1ccc(C(=O)Nc2ccccc2N)cc1,.,.,.,.
C[C@H]1CN([C@@H](C)CO)C(=O)Cc2cc(NC(=O)Nc3ccc(C(F)(F)F)cc3)ccc2O[C@@H]1CN(C)C(=O)Nc1ccc(C(F)(F)F)cc1,.,.,.,.
CCc1ccc(C(Nc2cc(C)ccn2)c2ccc3ccc(C)nc3c2O)cc1 (configuration not stated),/,/,89,/
COCCCNC(=O)[C@@]1(Cc2ccccc2CN=[N+]=[N-])N=C(c2ccc(OCCCO)cc2)O[C@H]1c1ccccc1,/,.,/,.
C[C@@H]1CN([C@H](C)CO)C(=O)Cc2cc(NC(=O)Nc3ccccc3)ccc2O[C@@H]1CN(C)Cc1ccc(C(=O)Nc2ccccc2N)cc1,.,102,108,.
Cc1noc(C)c1S(=O)(=O)Nc1cccc2c1O[C@H](CN(C)Cc1ccc(C(=O)Nc3ccccc3N)cc1)[C@H](C)CN([C@@H](C)CO)C2=O,.,.,137,.
C[C@H](CO)N1C[C@H](C)[C@@H](CN(C)Cc2ccc(C(F)(F)F)cc2)Oc2ccc(NC(=O)Cc3cn(C)c4ccccc34)cc2C1=O,.,108.8,.,.
O=C(N/N=C/c1ccc(F)cc1)c1ccccn1,/,.,/,.
O=C(CC(Sc1ccccc1C(=O)O)c1ccc(F)cc1)c1ccc(F)cc1 (configuration not stated),.,.,116.6,.
CCN(CC)c1cnn(-c2ccc(C(F)(F)F)cc2)c(=O)c1Cl,/,.,/,/
Cc1ccc(-n2c(SCC(=O)Nc3cccc(F)c3)nc3ccccc3c2=O)cc1,.,.,.,/
O=C(CSc1nc2ccccc2[nH]1)n1c2ccccc2c2ccccc21,/,.,/,/
